Pf growth 48h – P. falciparum growth inhibition at 48 hours (one generation); P. falciparum luciferase growth in erythrocytes, 48 h; Potency, µM (series often up to 28.7 µM), without a hit: top-dose activity change, negative = inhibition, actives largely listed as inhibitors; actives 5.9% (n = 310,000)
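First compound was added to culture medium, then infected red cells at 0.1% parasitemia and 2% hematocrit (final). After incubation at 37 C under 5% CO2, luciferase detection reagent was dispensed and light output recorded.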
Pf growth 96h – P. falciparum growth inhibition at 96 hour, primary screen for plastid delayed-death inhibitors. actives 6.9% (n = 320,000). P. falciparum luciferase reporter growth, 96 h. Potency, µM (highest dose often 28.7 µM), for the others: at the highest dose activity change, negative = inhibition, actives largely listed as inhibitors. AID 504834
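Parasite growth measured via integrated firefly luciferase reporter in P. falciparum. Infected erythrocytes at 2% hematocrit, 0.05% parasitemia final were treated 96 hours at 37 C under 5% CO2, and luminescence was read.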
HCV inhibitor – inhibitors of hepatitis C virus infection | Huh7.5.1 HCVcc-Cre infection, luciferase reporter, 44 h | Potency, µM (highest dose often 41.8 µM), inactives show at the highest dose activity change, negative = inhibition, actives largely listed as inhibitors | actives 3.4% (n = 340,000) | AID 651820
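HCVcc-Cre virus at an moi near 0.5 was added right after compound to cells cultured 4 h from seeding (1,000 cells/well). Luciferase activity was determined 44 h later, 15 min after substrate addition at RT.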
AMA1 RON2 block – AMA1-RON2 (P. falciparum) interaction inhibition. actives 0.2% (n = 360,000). AlphaScreen AMA1-biotinylated RON2 peptide binding. Potency, µM (doses to about 58.2 µM), for inactives: at the top dose activity change, negative = inhibition, hits mostly inhibitors;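 note: 0% = vehicle wells and -100% = peptide control; nearly all actives have a fitted effect of over 45% in size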
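AMA1 (3D7) with his tag at 25 nM final met compounds first, then biotinylated RON2 peptide at 25 nM; detection used donor plus acceptor beads, 10 µg/mL apiece, read by AlphaScreen after 30 min at room temperature.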
* = called active by the depositor; i = inactive; ? = inconclusive; . = no result given; [ ] = dose if it differs, or a comment. Sampled rows, rich in hits. Any-hit rate of the full collection: about 11%. Calls come from the whole dose curve; as a rule, active = well fitted curve in the direction sought with a large enough effect; inconclusive = small, poorly fitted or top-dose-only effect, or another doubt; inactive = no such curve, though single readings can be large; an effect the other way counts as inactive or inconclusive. Unless noted, % is set by controls: 0 for no effect and ±100 for the full control effect; potency is the fitted concentration of half-maximal effect.

SMILES	Pf growth 48h	Pf growth 96h	HCV inhibitor	AMA1 RON2 block
Cc1ccc(-c2cc(C(F)F)n3ncc(C(=O)Nc4ccc(S(=O)(=O)Nc5ccccc5C)cc4)c3n2)cc1	1.85µM*	14.7µM*	?	-3.9%
COc1ccc(CNC(=O)c2cccc(N(C)C)c2)cc1	17.5%	1.85µM*	-13.4%	0.0%
Cc1cc(C)c(OCCCCNCc2ccccc2)c(Cl)c1	-13.9%	?	11.2µM*	-25.3%
FC(F)(F)c1cccc(NC(=S)NNC(=S)Nc2ccc(Cl)cc2)c1	?	11.7µM*	.	.
COc1ccccc1N(Cc1ccccc1)S(=O)(=O)c1cccc(C(=O)Nc2ccc(C(C)=O)cc2)c1	?	3.7µM*	-1.0%	9.9%
Cc1cc(C(C)(C)C)cc(C)c1Cn1c2[n+](c3ccc(C(F)(F)F)cc31)CCCCC2	3.29µM*	?	7.08µM*	2.2%
COc1ccc(C2=Nc3ccc(C)cc3C(c3ccccc3)N2CC(=O)NN)cc1 (stereo not given)	-10.8%	1.85µM*	9.4%	-9.8%
O=c1[nH]c2ccccc2cc1CN(CC1CCCO1)S(=O)(=O)c1ccc(Cl)cc1 (stereo not given)	15.3%	13.2%	19.3%	-4.8%
N#Cc1cc(C#N)c(N2CCN(c3cccc(Cl)n3)CC2)nc1N	3.7µM*	1.65µM*	11.2µM*	37.1%
C/C(=N\OCc1cccc(C(=O)O)c1)c1ccc(Cl)cc1	1.04µM*	i	3.0%	3.1%
O=c1[nH]c2ccc(Cl)cc2c(-c2ccccc2)c1N1CCN(c2ccccn2)CC1	10.4%	?	?	0.0%
CCOC(=O)CC(NS(=O)(=O)Cc1ccccc1)c1ccc(C)cc1 (stereo not given)	1.3%	5.5%	4.6%	-7.4%
CCOc1ccc2nc(NC(=O)CSc3nc4ccccc4c(=O)n3Cc3ccco3)sc2c1	?	1.31µM*	?	3.3%
O=C(C1CCCO1)N1CCN(c2c3c(nc4cc(-c5ccc(F)cc5)nn24)CCC3)CC1 (stereo not given)	?	?	-26.7%	-4.5%
O=C1C2CCCN2C(c2ccc(Cl)cc2)N1c1nccs1 (stereo not given)	-7.6%	?	20.4%	86.7%
Oc1c(Br)cc(/C=N/Nc2ccc(Cl)nn2)cc1Br	0.522µM*	1.04µM*	37.3%	24.7%
CC1CCC2(CC1)SCC(=O)N2c1ccccc1 (stereo not given)	2.4%	93.0%	7.5%	-4.5%
COc1ccc(Cc2nnc(SCc3c(C)noc3C)n2C2CCCCC2)cc1OC	9.28µM*	?	-10.3%	13.5%
O=C(Nc1cc(S(=O)(=O)N2CCOCC2)ccc1N1CCOCC1)c1ccc([N+](=O)[O-])s1	.	.	12.6µM*	3.1%
Cc1ccc(NC(=O)CC2OC(=O)c3ccccc32)cc1S(=O)(=O)N1CCCCCC1 (stereo not given)	8.28µM*	?	?	-3.3%
CCCS(=O)(=O)N1CCCC(C(=O)NCCc2cccc(C)c2)C1 (stereo not given)	-7.3%[0.00184 µM]	?	2.4%	-3.5%
Fc1ccc(Oc2nc(-c3ccccn3)nc3ccccc23)cc1	1.65µM*	4.65µM*	-73.4%	32.6%
O=C(Nc1cc(S(=O)(=O)N2CCOCC2)ccc1N1CCCC1)c1ccc(Cl)cc1	14.7µM*	?	?	-3.9%
CCOC(=O)c1nnn(CC(=O)N2N=C(c3cccc4ccccc34)CC2c2ccccc2)c1C(=O)OCC (stereo not given)	9.28µM*	?	-16.4%	9.0%
CS(=O)(=O)N(CC(=O)N1CCCCCC1)c1cccc(Br)c1	6.3%	11.7µM*	10.9%	0.9%
SMILES	Pf growth 48h	Pf growth 96h	HCV inhibitor	AMA1 RON2 block
Cc1ccc([N+](=O)[O-])cc1N=C(c1ccc([N+](=O)[O-])cc1)N1CCOCC1	?	8.28µM*	4.6%	-3.1%
O=C(Nc1c(F)cc(F)cc1F)c1cccn(Cc2ccccc2)c1=O	29.3%	-14.5%	-21.8%	12.7%
CCCc1cc(=O)oc2cc(C)cc(OCC(=O)NCc3ccccn3)c12	?	2.62µM*	-21.8%	-9.3%
CCN(C(=O)CSc1nc2cc(C(=O)OC)ccc2c(=O)n1Cc1ccco1)c1cccc(C)c1	4.65µM*	-6.9%	?	2.9%
COc1cc2c(cc1NC(=O)CSc1nccn1C)oc1ccccc12	83.4%	20.7%	2.82µM*	?
COC(=O)c1c(C)oc(C)c1S(=O)(=O)NC(c1ccccc1)c1ccccc1	?	?	?	5.8%
O=c1c2ccccc2nc2n1CCC2O (stereo not given)	30.9%	37.6%	33.1%	1.7%
Cn1ccnc1SCC(=O)c1cccc(Br)c1	.	-5.2%	17.1%	2.1%
C=CCC[C@@H](Cc1ccc(F)cc1)C(=O)OC[C@H](Cc1c[nH]c2ccccc12)NC(=O)[C@H](CC=C)CC(=O)N(CCO)Cc1ccccc1	.	.	?	-6.2%
O=C(CN1CCN(c2ncccn2)CC1)N(Cc1ccccc1)c1ccc(F)cc1	-18.6%	11.7µM*	7.0%	-22.9%
CCCC(=O)O[C@]1(C(=O)CCl)[C@H](C)C[C@@H]2[C@H]3CCC4=CC(=O)C=C[C@]4(C)[C@@]3(F)C(=O)C[C@@]21C	?	1.9µM*	.	.
Cc1ccc(NS(=O)(=O)c2ccc3c(c2)NC(=O)CCS3)c(C)c1	2.62µM*	10.4µM*	-12.4%	-5.6%
CC(C)CC1Nc2ncnc(N3CCN(c4ccccc4)CC3)c2N(Cc2ccc(Br)cc2)C1=O (stereo not given)	2.94µM*	5.86µM*	?	-14.2%
O=C(c1cc2ccccc2o1)N1CCN(S(=O)(=O)c2ccccc2)CC1	?	?	0.2%	-6.7%
CC1CCCC(NC(=O)c2cccc(S(=O)(=O)N3CCCCC3)c2)C1C (stereo not given)	?	?	-9.0%	0.8%
O=C(N=Nc1c(O)n(Cc2ccccc2)c2ccccc12)c1ccc(O)cc1	?	11.7µM*	?	-7.4%
Cc1ccc2cc(/C=C(\C#N)C(N)=O)c(N3CCCCC3)nc2c1	-3.8%	-10.7%	14.1µM*	1.3%
O=C(Cc1ccc(Cl)cc1)Nc1ccncc1	3.9%	-6.4%	10µM*	1.5%
COc1ccc(C)cc1S(=O)(=O)N(CC(=O)Nc1cccc([N+](=O)[O-])c1)c1ccccc1	?	11.7µM*	0.7%	12.0%
c1ccc(CCCNc2ncccn2)cc1	69.4%	3.29µM*	9.0%	-2.9%
CC12CC3(C)CC(C)(C1)CC(C(=O)NC(=S)N1CCCC1)(C2)C3	6.57µM*	?	9.3%	43.4%
S=C(NCc1ccco1)N1CCN(c2ccccn2)CC1	-11.1%	18.6%	-29.9%	-0.1%
CCCCCCCC/C=C\CCCCCCCC(=O)O	-0.2%	-12.8%	18.7%	8.9%
COC(=O)c1sc(=S)n(-c2ccccc2OC)c1N	33.8%	?	-11.7%	0.9%
